Measured values: PubChem BioAssay (EPA / NIEHS)
Inconclusive results are not listed. The source made the active and inactive calls. How the source made its calls: active means hit-call score of the fitted dose curve at least 0.9, where 1 is the maximum; inconclusive means response in the unintended direction; inactive means score below 0.9.

target: Retinoic acid receptor RXR-alpha (Homo sapiens) (UniProt P19793); assay: OT_NURR1_NURR1RXRa_1440: Odyssey Thera (OT) 24-hour HEK293T Protein Complementation Assay for Nurr1/retinoid X receptor (RXR) (AID 2283386)
Sequence (P19793 whole entry, looked up, the tested form may be a part): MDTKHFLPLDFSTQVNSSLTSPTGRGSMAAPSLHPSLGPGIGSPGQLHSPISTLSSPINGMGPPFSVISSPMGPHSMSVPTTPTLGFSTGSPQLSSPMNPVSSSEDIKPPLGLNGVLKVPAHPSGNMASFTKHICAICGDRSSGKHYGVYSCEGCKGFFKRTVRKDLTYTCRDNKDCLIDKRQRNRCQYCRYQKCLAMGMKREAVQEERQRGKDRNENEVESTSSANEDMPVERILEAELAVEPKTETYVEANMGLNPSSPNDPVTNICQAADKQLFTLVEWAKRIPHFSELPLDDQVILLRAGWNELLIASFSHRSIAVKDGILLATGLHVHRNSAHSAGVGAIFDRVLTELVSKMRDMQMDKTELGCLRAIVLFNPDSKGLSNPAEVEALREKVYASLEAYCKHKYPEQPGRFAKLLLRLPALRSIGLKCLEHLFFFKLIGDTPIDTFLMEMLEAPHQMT
Method: OT_NURR1_NURR1RXRa_1440 is a cell-based assay that uses HEK293T, a human kidney cell line, with measurements taken at 24 hours after chemical dosing in a 384-well plate.OT_NURR1_NURR1RXRa_1440 is one of one assay component(s) measured or calculated from the OT_NURR1_NURR1RXRa_1440 assay. It is designed to make measurements of protein fragment complementation, a form of binding reporter, as detected with fluorescence intensity signals by Protein-fragment Complementation technology.Data from the assay component OT_NURR1_NURR1RXRa_1440 was analyzed into 1 assay endpoint. This assay endpoint, OT_NURR1_NURR1RXRa_1440, was analyzed in the positive analysis fitting direction relative to DMSO as the negative control and baseline of activity. Using a type of binding reporter, measures of receptor for gain-of-signal activity can be used to understand the binding at the pathway-level as they relate to the gene RXRA. Furthermore, this assay endpoint can be referred to as a primary readout, because the performed assay has only produced 1 assay endpoint. To generalize the intended target to other relatable targets, this assay endpoint is annotated to the nuclear receptor intended target family, where the subfamily is non-steroidal.
Protein-fragment complementation assay, or PCA, is a method for the identification and quantification of protein-protein interactions. In the PCA, the proteins of interest ("bait" and "prey") are each covalently linked to fragments of a third protein (e.g. DHFR, which acts as a "reporter"). Interaction between the bait and the prey proteins brings the fragments of the reporter protein in close proximity to allow them to form a functional reporter protein whose activity can be measured.

Row | Compound | outcome | AC50
1 | CCCCCCCCCC=O | inactive | –
2 | CCCCCCCCCCCCCCCC(=O)O | inactive | –
3 | O=C[C@@H](O)[C@H](O)[C@H](O)CO | inactive | –
4 | BrC1CCC(Br)C(Br)CCC(Br)C(Br)CCC1Br (stereo not given) | inactive | –
5 | O=C(Oc1ccccc1)c1ccc(O)cc1 | inactive | –
6 | O=C(O)c1ccc(C(=O)O)cc1 | inactive | –
7 | CC(C)(C#N)c1cc(Cn2cncn2)cc(C(C)(C)C#N)c1 | inactive | –
8 | CCCCCCCCC=O | inactive | –
9 | CN(C)CCCN | inactive | –
10 | OCCOCCOCCOCCO | inactive | –
11 | CCCCCCCCC | inactive | –
12 | Cc1ccc(C(C)C)cc1O | inactive | –
13 | CC(C)c1cccc(O)c1 | inactive | –
14 | C=O | inactive | –
15 | C=CC[N+](C)(C)CC=C | inactive | –
16 | CCCCCCCCCCCCCC(=O)O | inactive | –
17 | CCN(CC)c1ccc2c(-c3ccccc3C(=O)O)c3ccc(=[N+](CC)CC)cc-3oc2c1 | – | 16.1 µM (active)
18 | CCCCc1ccc(N)cc1 | inactive | –
19 | C=CCOc1nc(OCC=C)nc(OCC=C)n1 | inactive | –
20 | CC(=O)OCCOC(C)=O | inactive | –

Row | Compound | outcome | AC50
21 | CCCCCCCCCCCCCCCCCC(=O)OCC(CC)CCCC (stereo not given) | inactive | –
22 | Cc1ccc(S)cc1 | – | 79.8 µM (active)
23 | CC1=CC(=O)NS(=O)(=O)O1 | inactive | –
24 | c1ccc2[nH]ccc2c1 | inactive | –
25 | CC(=O)OCCC(C)CC(C)(C)C (stereo not given) | inactive | –
26 | CCCCCCCCCCN | – | 78.2 µM (active)
27 | CCCCOCCOCCOCCOCCO | inactive | –
28 | CC(=O)C=CC1=C(C)CCCC1(C)C | inactive | –
29 | CCCCCCCCCCC(CO)CCCCCCCC (stereo not given) | inactive | –
30 | NC(=O)Nc1ccc(Cl)cc1 | inactive | –
31 | NC(=O)NC1NC(=O)NC1=O (stereo not given) | inactive | –
32 | C[Si](O[Si](C)(C)C)O[Si](C)(C)C | inactive | –
33 | COc1ccc(O)cc1 | – | 44.6 µM (active)
34 | O=c1cc(-c2ccccc2)oc2cc(O)cc(O)c12 | inactive | –
35 | OCCN1CCNCC1 | inactive | –
36 | CC(C)CCCCCCCOC(=O)c1ccc(C(=O)OCCCCCCCC(C)C)c(C(=O)OCCCCCCCC(C)C)c1 | inactive | –
37 | NCCNCCN | inactive | –
38 | C=CC(C)(O)CCC=C(C)CCC=C(C)C (stereo not given) | – | 50 µM (active)
39 | CCCCCCCCCCCCCCCC(=O)OC[C@H](O)[C@H]1OC(=O)C(O)=C1O | – | 84.2 µM (active)
40 | O=C1NC(=O)c2ccccc21 | inactive | –
